About 83,000 compounds went through this panel and 20% of them were active in at least one assay; those are over-represented in the sample as a whole.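 Cells were grown in 96-well plates and exposed to the test compound at a single concentration for 48 hours; results are reported as percent growth, with values below 10 considered active.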 The source made the active and inactive calls.
Experiments:
Assay in all cases: NCI-60 one-dose screen, 48 h (100 = growth as untreated, 0 = no growth, -100 = all killed)
Details in all cases: 10 µM
HCT-15 colon = test system: HCT-15 colon
HT29 colon = test system: HT29 colon
SNB-75 CNS = test system: SNB-75 CNS
SNB-19 CNS = test system: SNB-19 CNS
U251 CNS = test system: U251 CNS
PC-3 prostate = test system: PC-3 prostate
SK-MEL-5 melanoma = test system: SK-MEL-5 melanoma
UACC-62 melanoma = test system: UACC-62 melanoma
LOX IMVI melanoma = test system: LOX IMVI melanoma
SK-MEL-28 melanoma = test system: SK-MEL-28 melanoma
SK-MEL-2 melanoma = test system: SK-MEL-2 melanoma
UO-31 renal = test system: UO-31 renal
TK-10 renal = test system: TK-10 renal
ACHN renal = test system: ACHN renal
A498 renal = test system: A498 renal
CCRF-CEM leukemia = test system: CCRF-CEM leukemia
EKVX NSCLC = test system: EKVX NSCLC
MOLT-4 leukemia = test system: MOLT-4 leukemia
CAKI-1 renal = test system: CAKI-1 renal
SN12C renal = test system: SN12C renal

Measured: growth

CC(C)(C)c1nn(-c2ccccc2)c2c1CC1(CN2Cc2ccc(Cl)cc2)C(=O)c2ccccc2C1=O
inactive: HCT-15 colon 88.2% | HT29 colon 65.1% | SNB-75 CNS 120% | SNB-19 CNS 84.5% | U251 CNS 85.7% | PC-3 prostate 44.2% | SK-MEL-5 melanoma 78.5% | UACC-62 melanoma 73.6% | LOX IMVI melanoma 81.8% | SK-MEL-28 melanoma 102% | SK-MEL-2 melanoma 92.4% | UO-31 renal 99.6% | TK-10 renal 99.3% | ACHN renal 98.9% | A498 renal 76.5% | CCRF-CEM leukemia 66.2%

CCN(CC)CCOc1ccc2c(c1O)C(=O)c1ccccc1C2=O
inactive: HCT-15 colon 74.4% | HT29 colon 68.1% | SNB-75 CNS 79.1% | SNB-19 CNS 82.6% | U251 CNS 77.3% | PC-3 prostate 85.3% | SK-MEL-5 melanoma 81.2% | UACC-62 melanoma 90.5% | LOX IMVI melanoma 76.6% | SK-MEL-28 melanoma 102% | SK-MEL-2 melanoma 88.1% | EKVX NSCLC 100% | UO-31 renal 67.3% | TK-10 renal 78% | ACHN renal 56.9% | A498 renal 88.3% | CCRF-CEM leukemia 77.2% | MOLT-4 leukemia 72.3%

COc1cc(OC)c2c(=O)c(O)c(-c3ccccc3)oc2c1
inactive: HCT-15 colon 51.7% | HT29 colon 99.6% | SNB-75 CNS 76% | SNB-19 CNS 62.4% | U251 CNS 47.1% | PC-3 prostate 67.1% | SK-MEL-5 melanoma 72.4% | UACC-62 melanoma 72.1% | LOX IMVI melanoma 59.1% | SK-MEL-28 melanoma 95.8% | SK-MEL-2 melanoma 87.3% | EKVX NSCLC 83.4% | UO-31 renal 53.8% | TK-10 renal 96.8% | ACHN renal 68% | A498 renal 69.6% | CCRF-CEM leukemia 47.8% | MOLT-4 leukemia 54.3%

O=C(O)c1cn(C2CC2)c2cc(N3CCN(C(=O)c4cc(-c5ccc(Cl)cc5)nc5ccccc45)CC3)c(F)cc2c1=O
inactive: HCT-15 colon 90.8% | HT29 colon 96.1% | SNB-75 CNS 77.2% | SNB-19 CNS 86% | U251 CNS 96% | PC-3 prostate 70.7% | SK-MEL-5 melanoma 85.4% | UACC-62 melanoma 66.6% | LOX IMVI melanoma 63.4% | SK-MEL-28 melanoma 96.6% | SK-MEL-2 melanoma 101% | EKVX NSCLC 85.5% | UO-31 renal 35.8% | TK-10 renal 113% | ACHN renal 87.3% | CAKI-1 renal 60.2% | A498 renal 74.2% | MOLT-4 leukemia 82.1%

COc1ccc2nc3cc(Cl)ccc3c(N)c2c1
active: HCT-15 colon -65% | HT29 colon -67.3% | SNB-75 CNS -99.3% | SNB-19 CNS 4.71% | U251 CNS -74.3% | PC-3 prostate -73% | SK-MEL-5 melanoma -95.6% | UACC-62 melanoma -96.4% | LOX IMVI melanoma -94.7% | SK-MEL-28 melanoma -98.4% | SK-MEL-2 melanoma -71.2% | SN12C renal -80.3% | UO-31 renal -74% | TK-10 renal -68.7% | ACHN renal -99.5% | CAKI-1 renal -55.6% | CCRF-CEM leukemia -5.6% | MOLT-4 leukemia -55.4%

COc1cc(-c2ccc(N=Nc3ccc4c(S(=O)(=O)O)ccc(N)c4c3O)c(OC)c2)ccc1N=Nc1ccc2c(S(=O)(=O)O)ccc(N)c2c1O
inactive: HCT-15 colon 110% | HT29 colon 105% | SNB-75 CNS 70.9% | SNB-19 CNS 110% | U251 CNS 107% | PC-3 prostate 98.7% | SK-MEL-5 melanoma 105% | UACC-62 melanoma 111% | LOX IMVI melanoma 102% | SK-MEL-28 melanoma 103% | SK-MEL-2 melanoma 102% | SN12C renal 123% | TK-10 renal 121% | ACHN renal 103% | A498 renal 124% | MOLT-4 leukemia 122%

S=c1cnc2ccccc2[nH]1
inactive: HCT-15 colon 102% | HT29 colon 93.7% | SNB-75 CNS 86.5% | SNB-19 CNS 109% | U251 CNS 95.5% | PC-3 prostate 86.1% | SK-MEL-5 melanoma 97.6% | UACC-62 melanoma 98.8% | LOX IMVI melanoma 94.3% | SK-MEL-28 melanoma 108% | SK-MEL-2 melanoma 95.6% | EKVX NSCLC 107% | UO-31 renal 76.6% | TK-10 renal 112% | ACHN renal 101% | A498 renal 99% | CCRF-CEM leukemia 103% | MOLT-4 leukemia 91.7%

COc1cccc2ccc(CC(O)(c3ccccc3)c3ccccc3)nc12
inactive: HCT-15 colon 54.7% | HT29 colon 91.8% | SNB-75 CNS 74.6% | SNB-19 CNS 96.6% | U251 CNS 97% | PC-3 prostate 79% | SK-MEL-5 melanoma 87% | UACC-62 melanoma 86.2% | LOX IMVI melanoma 92.4% | SK-MEL-28 melanoma 106% | SK-MEL-2 melanoma 85.1% | UO-31 renal 59.8% | TK-10 renal 128% | ACHN renal 84.3% | CAKI-1 renal 87.2% | A498 renal 102% | CCRF-CEM leukemia 95.7% | MOLT-4 leukemia 88.6%

CC(=O)Nc1ccc(S(=O)(=O)N/N=C(\C)c2ccc(C)cc2C)cc1
inactive: HCT-15 colon 100% | HT29 colon 105% | SNB-75 CNS 77.4% | SNB-19 CNS 101% | U251 CNS 104% | PC-3 prostate 99.9% | SK-MEL-5 melanoma 113% | UACC-62 melanoma 107% | LOX IMVI melanoma 106% | SK-MEL-28 melanoma 108% | SK-MEL-2 melanoma 93.1% | SN12C renal 110% | TK-10 renal 108% | ACHN renal 95.3% | A498 renal 112% | CCRF-CEM leukemia 103% | MOLT-4 leukemia 97.7%

O=S(=O)(Oc1ccc(-c2ccc3sccc3c2)cc1)c1ccccc1
inactive: HCT-15 colon 89.8% | HT29 colon 88.9% | SNB-75 CNS 120% | SNB-19 CNS 96.8% | U251 CNS 108% | PC-3 prostate 91% | SK-MEL-5 melanoma 94.4% | UACC-62 melanoma 74.9% | LOX IMVI melanoma 101% | SK-MEL-28 melanoma 97.9% | SK-MEL-2 melanoma 111% | EKVX NSCLC 95.8% | UO-31 renal 97.7% | TK-10 renal 99.8% | ACHN renal 112% | CAKI-1 renal 87% | A498 renal 89.2% | CCRF-CEM leukemia 98.9%

Cc1cc(CC(C)CC(C)(C)C)n(O)c(=O)c1 (configuration not stated) (tested in a mixture with another compound)
active: SK-MEL-5 melanoma -1.17% | UACC-62 melanoma -8.65% | LOX IMVI melanoma 7.96% | UO-31 renal 0% | ACHN renal 9.73% | MOLT-4 leukemia -6.44%
inactive: HCT-15 colon 23.8% | HT29 colon 53.2% | SNB-75 CNS 16.7% | SNB-19 CNS 26% | U251 CNS 17.8% | PC-3 prostate 33.9% | SK-MEL-28 melanoma 25.1% | EKVX NSCLC 24.2% | SN12C renal 13.2% | TK-10 renal 75% | CAKI-1 renal 34.3% | A498 renal 62.4% | CCRF-CEM leukemia 11.4%

Cc1ccc(NCCNCC(C)(C)O)c2c(=O)c3ccc(Cl)cc3sc12
inactive: SNB-75 CNS 76.1% | SNB-19 CNS 46.2% | PC-3 prostate 36.8% | SK-MEL-5 melanoma 44.2% | SK-MEL-2 melanoma 57.4% | EKVX NSCLC 71.8% | UO-31 renal 41.2% | TK-10 renal 74.2% | A498 renal 59%
active: HCT-15 colon -7.39% | HT29 colon -73.1% | U251 CNS -74.5% | UACC-62 melanoma -66.6% | LOX IMVI melanoma -92.6% | SK-MEL-28 melanoma -60% | ACHN renal 3.43% | CCRF-CEM leukemia -14.4% | MOLT-4 leukemia -30.7%

Cc1ccc(NC(=O)N2CCCCC2)cc1[N+](=O)[O-]
active: CCRF-CEM leukemia 7.44%
inactive: HCT-15 colon 96% | HT29 colon 103% | SNB-75 CNS 90.5% | SNB-19 CNS 98.4% | U251 CNS 101% | PC-3 prostate 76.6% | SK-MEL-5 melanoma 103% | UACC-62 melanoma 86.7% | LOX IMVI melanoma 97% | SK-MEL-28 melanoma 105% | SK-MEL-2 melanoma 119% | SN12C renal 106% | UO-31 renal 77.6% | ACHN renal 95% | A498 renal 107% | MOLT-4 leukemia 137%

COc1ccc2c(c1)C(=O)/C(=C/c1ncc([N+](=O)[O-])n1C)O2
inactive: SNB-75 CNS 69.5% | PC-3 prostate 101% | CCRF-CEM leukemia 95.1%
active: HCT-15 colon 6.82% | HT29 colon -20.5% | SNB-19 CNS -16.6% | U251 CNS -25.4% | SK-MEL-5 melanoma -89% | UACC-62 melanoma -68.4% | LOX IMVI melanoma -68.1% | SK-MEL-28 melanoma -22.4% | SK-MEL-2 melanoma -52.1% | SN12C renal -11.5% | UO-31 renal -46.4% | TK-10 renal -37.9% | ACHN renal 9.55% | CAKI-1 renal -21.6% | A498 renal -35.5% | MOLT-4 leukemia -5.94%

CC(C)CCN(CCC(C)C)CC(=O)Nc1ccc(S(=O)(=O)c2ccc(NC(=O)CN(CCC(C)C)CCC(C)C)cc2)cc1
inactive: HCT-15 colon 10.4% | HT29 colon 10.3% | SNB-75 CNS 79.3% | SNB-19 CNS 52.6% | U251 CNS 10.5% | PC-3 prostate 39.7% | SK-MEL-5 melanoma 47% | UACC-62 melanoma 29.7% | SK-MEL-28 melanoma 72.6% | SK-MEL-2 melanoma 65.4% | EKVX NSCLC 83.1% | UO-31 renal 63.3% | TK-10 renal 96.4% | ACHN renal 69.7% | A498 renal 97.1%
active: LOX IMVI melanoma -78.4% | CCRF-CEM leukemia 2% | MOLT-4 leukemia 2.75%

CN(C)CCCOc1ccc(OCCCN(C)C)c2c1C(=O)c1ccccc1C2=O
inactive: HCT-15 colon 91.5% | PC-3 prostate 11% | SK-MEL-5 melanoma 10.5% | EKVX NSCLC 13.6% | UO-31 renal 62.7% | ACHN renal 10.8%
active: HT29 colon -20.6% | SNB-75 CNS -20.6% | SNB-19 CNS 7.81% | U251 CNS 5.27% | UACC-62 melanoma -46.4% | LOX IMVI melanoma -13.2% | SK-MEL-28 melanoma -4.67% | SK-MEL-2 melanoma -53.4% | TK-10 renal -6.02% | A498 renal -31.9% | MOLT-4 leukemia 5.64%

Oc1ccc(-c2[nH]c3ccccc3c2-c2nc3ccccc3o2)cc1
inactive: HCT-15 colon 25.4% | HT29 colon 27.8% | SNB-75 CNS 52.3% | SNB-19 CNS 89.6% | U251 CNS 60.9% | PC-3 prostate 57.4% | SK-MEL-5 melanoma 43.4% | UACC-62 melanoma 59.6% | LOX IMVI melanoma 34.6% | SK-MEL-28 melanoma 58% | SK-MEL-2 melanoma 66.9% | EKVX NSCLC 83% | UO-31 renal 40.9% | TK-10 renal 84.8% | ACHN renal 51.6% | A498 renal 81.4% | MOLT-4 leukemia 58.9%

CC(C)(C)OC(=O)N1CCc2c(sc3ncnc(N/N=C/c4ccccc4Br)c23)C1
inactive: HCT-15 colon 25.5% | HT29 colon 77.2% | SNB-75 CNS 74.5% | SNB-19 CNS 93.1% | U251 CNS 74.9% | PC-3 prostate 48.1% | SK-MEL-5 melanoma 66.6% | UACC-62 melanoma 60.1% | LOX IMVI melanoma 55.5% | SK-MEL-28 melanoma 81.9% | SK-MEL-2 melanoma 91.7% | EKVX NSCLC 52.2% | TK-10 renal 79.6% | ACHN renal 42.4% | CAKI-1 renal 54.4% | A498 renal 84.7% | MOLT-4 leukemia 21.2%

Reference: PubChem BioAssay (NCI)
